Our source for the nuclei count, normalised and p53-positive nuclei, normalised values is PubChem BioAssay AID1508601 (ICCB-Longwood Screening Facility, Harvard Medical School, 2020).

Screen size: about 5,700 compounds; about 85 (1%) were called active. Cut-off read from the data, not from the text of the source: active = p53-positive nuclei above about 36% (passing the limit was not always enough); inactive = the rest. Only a selection was taken, and actives are over-represented in it overall.

The nature of experiment [1]: nuclear p53 accumulation, HPV+ cells – imaging, p53-positive nuclei imaging, 24 h, 48 h (AID 1508601). Particulars: 24/48 h.
Experiment [2] concerns the target Cellular tumor antigen p53 (Homo sapiens) (UniProt P04637). Described as above. Particulars: 24/48 h, stronger effect = higher value.
Setting [3] is: measured here: cell number at 24 h, concentration not given here.
[4] abbreviates: measured here: cell number at 48 h, concentration not given here.
Where [5] appears, read: measured here: p53 positive nuclei at 24 h, concentration not given here.
[6] abbreviates: measured here: cell number at 24 h, Library stock concentration: 3.33 mM.
Where [7] appears, read: measured here: cell number at 48 h, Library stock concentration: 3.33 mM.
Setting [8] is: Library stock concentration: 3.33 mM.
[9] abbreviates: measured here: p53 positive nuclei at 24 h, Library stock concentration: 3.33 mM.
Where [10] appears, read: measured here: cell number at 24 h, Library stock concentration: 80 uM.
Setting [11] is: measured here: cell number at 24 h, Library stock concentration: 400 uM.
The mark [12] stands for this setting: measured here: cell number at 24 h, Library stock concentration: 2 mM.
Setting [13] is: measured here: cell number at 24 h, Library stock concentration: 10 mM.
Where [14] appears, read: measured here: cell number at 48 h, Library stock concentration: 80 uM.
Where [15] appears, read: measured here: cell number at 48 h, Library stock concentration: 400 uM.
Setting [16] is: measured here: cell number at 48 h, Library stock concentration: 2 mM.
The mark [17] stands for this setting: measured here: cell number at 48 h, Library stock concentration: 10 mM.
Where [18] appears, read: Library stock concentration: 80 uM.
The mark [19] stands for this setting: Library stock concentration: 400 uM.
[20] abbreviates: Library stock concentration: 2 mM.
The mark [21] stands for this setting: Library stock concentration: 10 mM.
The mark [22] stands for this setting: measured here: p53 positive nuclei at 24 h, Library stock concentration: 80 uM.
Setting [23] is: measured here: p53 positive nuclei at 24 h, Library stock concentration: 400 uM.
The mark [24] stands for this setting: measured here: p53 positive nuclei at 24 h, Library stock concentration: 2 mM.
[25] abbreviates: measured here: p53 positive nuclei at 24 h, Library stock concentration: 10 mM.

Sequence of Cellular tumor antigen p53 (Homo sapiens) (P04637 whole entry, looked up): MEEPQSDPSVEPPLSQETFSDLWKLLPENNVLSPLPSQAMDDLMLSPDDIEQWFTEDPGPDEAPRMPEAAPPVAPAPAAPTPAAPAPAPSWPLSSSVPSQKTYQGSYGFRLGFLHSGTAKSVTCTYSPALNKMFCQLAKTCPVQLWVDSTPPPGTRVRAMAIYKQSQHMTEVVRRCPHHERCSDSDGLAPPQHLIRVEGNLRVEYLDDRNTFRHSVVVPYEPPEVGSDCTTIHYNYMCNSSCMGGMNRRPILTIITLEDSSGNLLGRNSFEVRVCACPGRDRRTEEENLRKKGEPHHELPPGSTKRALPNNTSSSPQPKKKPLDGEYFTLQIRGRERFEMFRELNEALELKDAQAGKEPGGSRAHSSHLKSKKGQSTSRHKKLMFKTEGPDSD

For the molecule `CCCCC/C=C\C/C=C\C/C=C\CCCCCCC(=O)OC`, the nuclei count, normalised in experiment [1] (setting [3]) worked out at 114%; in experiment [1] (setting [4]) it was 108%. Moreover, the p53-positive nuclei, normalised in experiment [2] (concentration not given here) is 0.0353% (inactive); in experiment [2] (setting [5]), 0.00725%.
As to `CCC(C)C(NC(=O)C(CCC(=O)O)NC(=O)C(CC(C)C)NC(=O)C1CN=C(C(N)C(C)C)S1)C(=O)NC1CCCCNC(=O)C(CC(N)=O)NC(=O)C(CC(=O)O)NC(=O)C(Cc2cnc[nH]2)NC(=O)C(Cc2ccccc2)NC(=O)C(C(C)CC)NC(=O)C(CCCN)NC1=O` (centres undefined), the nuclei count, normalised in experiment [1] (setting [6]) amounted to 97.5%; in experiment [1] (setting [7]) it was 99%. Further, the p53-positive nuclei, normalised in experiment [2] (setting [8]) was -0.136% (inactive); in experiment [2] (setting [9]) it was -0.227%.
In the same order, the values of `C[C@]12CC[C@H]3c4ccc(O)cc4CC[C@H]3[C@@H]1CCC2=O` are 111%, 121%, -0.0334% (inactive) and -0.211%.
Consider `COC(=O)[C@]12CCC(C)(C)C[C@@H]1[C@@H]1C(=O)C=C3[C@]4(C)C=C(C#N)C(=O)C(C)(C)[C@@H]4CC[C@@]3(C)[C@]1(C)CC2`, for which the results for the nuclei count, normalised in experiment [1] (setting [6]) and in experiment [1] (setting [7]) were 36.3% and 29.9%, respectively. For the same molecule, the p53-positive nuclei, normalised is 79.7% (active) in experiment [2] (setting [8]) and 88.9% in experiment [2] (setting [9]).
On to `CCCCN=C(N)NO`, for which the nuclei count, normalised in experiment [1] (setting [3]) and in experiment [1] (setting [4]) was 99.4% throughout. Also, the p53-positive nuclei, normalised in experiment [2] (concentration not given here) was -0.143% (inactive); in experiment [2] (setting [5]), -0.0268%.
For `O=C(Nc1ccc(-c2ccnc(Nc3ccc(N4CCOCC4)cc3)n2)cc1)C1CCCN1` (centres undefined), the nuclei count, normalised in experiment [1] (setting [10]) worked out at 114%; in experiment [1] (setting [11]), 116%; in experiment [1] (setting [12]), 107%; in experiment [1] (setting [6]) it was 102%; in experiment [1] (setting [13]), 104%; in experiment [1] (setting [14]), 109%. For the same molecule, the nuclei count, normalised came to 109% in experiment [1] (setting [15]), 104% in experiment [1] (setting [16]), 95.9% in experiment [1] (setting [7]) and 101% in experiment [1] (setting [17]). For the same molecule, the p53-positive nuclei, normalised in experiment [2] (setting [18]) was 0.0592% (inactive); in experiment [2] (setting [19]) it was -0.0399% (inactive); in experiment [2] (setting [20]), -0.0329% (inactive); in experiment [2] (setting [8]) it was -0.0902% (inactive); in experiment [2] (setting [21]), 0.0109% (inactive); in experiment [2] (setting [22]), 0.0145%. For the same molecule, the p53-positive nuclei, normalised in experiment [2] (setting [23]) is -0.114%; in experiment [2] (setting [24]), 0.0282%; in experiment [2] (setting [9]), -0.231%; in experiment [2] (setting [25]) it was -0.058%.
Regarding `Cc1nc(N)sc1-c1ccnc(Nc2ccc(N3CCOCC3)cc2)n1`, the nuclei count, normalised in experiment [1] (setting [6]) is 40.5%; in experiment [1] (setting [7]) it was 28.3%. Moreover, the p53-positive nuclei, normalised was -0.214% (inactive) in experiment [2] (setting [8]) and -0.143% in experiment [2] (setting [9]).
As to `Fc1cc(-c2ccnc(Nc3ccc(-n4cnc(N5CCOCC5)n4)cc3)n2)cc(N2CCOCC2)c1`, the nuclei count, normalised stood at 86.7% in experiment [1] (setting [10]); 101% in experiment [1] (setting [11]); 64.8% in experiment [1] (setting [12]); 36.4% in experiment [1] (setting [13]); 73% in experiment [1] (setting [14]); 81% in experiment [1] (setting [15]). Also, the values for the nuclei count, normalised in experiment [1] (setting [16]) and in experiment [1] (setting [17]) were 43.7% and 21.7%, respectively. Moreover, the p53-positive nuclei, normalised was 27.8% (inactive) in experiment [2] (setting [18]); 13.6% (inactive) in experiment [2] (setting [19]); 90.9% (active) in experiment [2] (setting [20]); 38.1% (inactive) in experiment [2] (setting [21]); 7.9% in experiment [2] (setting [22]); 2.88% in experiment [2] (setting [23]). Further, the p53-positive nuclei, normalised stood at 49.4% in experiment [2] (setting [24]) and 15.7% in experiment [2] (setting [25]).
With `CC(C)CC(NC(=O)CNC(=O)c1cc(Cl)ccc1Cl)B(O)O` (centres undefined), the values for the nuclei count, normalised in experiment [1] (setting [6]) and in experiment [1] (setting [7]) were 50.2% and 43.3%, respectively. Further, the results for the p53-positive nuclei, normalised in experiment [2] (setting [8]) and in experiment [2] (setting [9]) were 98% (active) and 94%, respectively.
In the same order, the values of `CCCC(C)NC(=O)c1ccc(Cl)c(Cl)c1` (centres undefined) are 116%, 114%, -0.00479% (inactive) and -0.344%.
As to `CC(C)CC(NC(=O)CNC(=O)c1cc(Cl)ccc1Cl)B1OC(=O)CC(CC(=O)O)(C(=O)O)O1` (centres undefined), the values for the nuclei count, normalised in experiment [1] (setting [6]) and in experiment [1] (setting [7]) were 46.4% and 36.8%, respectively. Moreover, the p53-positive nuclei, normalised was 97.7% (active) in experiment [2] (setting [8]) and 101% in experiment [2] (setting [9]).
Consider `CNC(=O)C(c1ccccc1)N1CCc2cc(OC)c(OC)cc2C1CCc1ccc(C(F)(F)F)cc1` (centres undefined), for which the nuclei count, normalised was 107% in experiment [1] (setting [6]) and 104% in experiment [1] (setting [7]). In addition, the figures for the p53-positive nuclei, normalised in experiment [2] (setting [8]) and in experiment [2] (setting [9]) were -0.362% (inactive) and -0.539%, respectively.
For the molecule `Cc1occc1C(=O)Nc1ccccc1C(=O)N(C)Cc1ccccn1`, the nuclei count, normalised in experiment [1] (setting [3]) stood at 96.8%; in experiment [1] (setting [4]) it was 105%. Also, the p53-positive nuclei, normalised in experiment [2] (concentration not given here) was 0.23% (inactive); in experiment [2] (setting [5]), 0.178%.
On the same counts, the results for `O=C(c1ccccc1-c1nn[nH]n1)N1CCc2[nH]cnc2C1c1ccccn1` (centres undefined) are 101%, 107%, -0.169% (inactive) and -0.0711%.
On the same counts, the results for `O=C(OC[C@@H]1O[C@H]1c1ccccc1)Oc1ccc([N+](=O)[O-])cc1` are 101%, 105%, -0.0534% (inactive) and -0.0466%.
Take `CC(C)CC(C(=O)NC(Cc1ccc(OCc2ccccc2)cc1)C(=O)NC(C)(C)C)N(C)Cc1ccc(C(C)(C)C)cc1` (centres undefined): the nuclei count, normalised in experiment [1] (setting [10]) was 108%; in experiment [1] (setting [11]), 108%; in experiment [1] (setting [12]), 110%; in experiment [1] (setting [13]), 113%; in experiment [1] (setting [14]) it was 103%; in experiment [1] (setting [15]) it was 105%. For the same molecule, the values for the nuclei count, normalised in experiment [1] (setting [16]) and in experiment [1] (setting [17]) were 103% and 109%, respectively. Moreover, the p53-positive nuclei, normalised in experiment [2] (setting [18]) is 0.116% (inactive); in experiment [2] (setting [19]), -0.221% (inactive); in experiment [2] (setting [20]) it was 0.074% (inactive); in experiment [2] (setting [21]), -0.262% (inactive); in experiment [2] (setting [22]), -0.0604%; in experiment [2] (setting [23]), -0.22%. The p53-positive nuclei, normalised in experiment [2] (setting [24]) was -0.108%; in experiment [2] (setting [25]), -0.169%.
